Assay outcomes (PubChem BioAssay)
CCHF vOTU inh-1 = blocks the CCHF virus ovarian tumor domain protease. CCHFV vOTU protease, Pep-AMC fluorescence. hit rate 0.55% among 370,000. inhibition, % at 11.5 µM; also: 0% = vehicle wells with enzyme and 100% = no enzyme wells
3CLpro inhibitor = SARS-CoV 3CLpro protease inhibition; recombinant SARS-CoV 3CLpro, quenched FRET peptide cleavage; inhibition, % at 6 µM; hit rate 0.14% among 290,000; in the data active = inhibition above about 12%
DUSP3 inh = blocks human VHR1 dual specificity phosphatase. P51452. recombinant VHR phosphatase, pNPP absorbance. inhibition, % at 13.3 µM. hit rate 0.52% among 290,000; in the data active = inhibition above about 50%
Target sequence (P51452 whole entry, looked up): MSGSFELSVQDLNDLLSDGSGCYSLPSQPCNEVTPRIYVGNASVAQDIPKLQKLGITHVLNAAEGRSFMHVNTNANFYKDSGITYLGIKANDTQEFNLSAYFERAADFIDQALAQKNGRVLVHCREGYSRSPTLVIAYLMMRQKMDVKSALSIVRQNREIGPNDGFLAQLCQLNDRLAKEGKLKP
RecA splice inh = inhibitors of M. tuberculosis RecA intein splicing; P9WHJ3; cell-free RecA intein splicing, fluorescence; inhibition, % (concentration not given with the values); hit rate 0.75% among 290,000; AID 2221; in the data active = inhibition above about 30%;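 also: 0% = vehicle wells and 100% = reference inhibitor control wells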
PriA SSB inh = inhibitors of Klebsiella pneumoniae PriA binding to SSB C-terminal tail. AlphaScreen SSBct-PriA binding, biotinylated peptide. hit rate 0.6% among 430,000. inhibition, % at 33 µM; in the data active = inhibition mostly above about 37%, no sharp cut-off; inactive = mostly below about 20%;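 also: plate controls were negative control peptide for no effect and reference peptide for full effect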
GFP chromo cs = counter-screen: blocks GFP chromophore formation | hit rate 83% among 2,100 | cell-free GFP chromophore formation, fluorescence | EC50, µM | shares compounds with RecA splice inh | AID 434968; call rule not given here
CCHF vOTU inh-2 = CCHFV vOTU protease inhibition, confirmation; AID 686976; inhibition, % at 11.5 µM; shares compounds with CCHF vOTU inh-1; Recombinant CCHFV vOTU, Pep-AMC fluorescence; hit rate 17% among 1,900
An asterisk follows results filed as active; i = inactive; nt = no result given. Sampled rows, rich in hits. Any-hit rate of the full collection: about 1.7%. Rule as the data show it, unless noted: active = inhibition above about 30%; inactive = the rest.

SMILES	CCHF vOTU inh-1	3CLpro inhibitor	DUSP3 inh	RecA splice inh	PriA SSB inh	GFP chromo cs	others
O=C(NCC1CCCO1)C1CCCN(S(=O)(=O)c2ccc(F)cc2)C1 (stereo not drawn)	18	8	26	-8	-9	nt
CN1CCOc2ccc(NC(=O)C3CCCCC3)cc2C1=O	nt	nt	nt	nt	-4	nt
NC(=O)C1CCN(C2=C(Cl)C(=O)c3ccccc3C2=O)CC1	58*	7	5	43*	-19	0.54*	CCHF vOTU inh-2=83*
COc1ccc(/C=C2/C(=O)N(c3ccccc3)N=C2C)cc1OC	93*	5	-12	43*	-2	9*	CCHF vOTU inh-2=-20
Cc1[nH][nH]c(=O)c1C(c1ccc(N(C)C)c(Br)c1)c1c(C)[nH][nH]c1=O	12	5	9	97*	-10	0.47*
COc1ccc(C(C[N+](=O)[O-])c2c(C)[nH]n(-c3ccccc3)c2=O)cc1 (stereo not drawn)	100*	-2	nt	95*	3	5.3*	CCHF vOTU inh-2=31*
CCCc1[nH][nH]c(=O)c1C(c1cccc(Cl)c1)C(C#N)C#N (stereo not drawn)	-4	-1	29	52*	8	9.4*
CCCCc1nnc(NC(=O)c2cc(OC)ncn2)s1	nt	nt	nt	nt	-23	nt
Cc1ccc(NC2=C(NCCO)C(=O)c3ccccc3C2=O)cc1	115*	7	1	71*	56	20*	CCHF vOTU inh-2=42*
O=C(N/N=C1\C/C(=N\NC(=O)c2ccncc2)c2ccccc21)c1ccncc1	93*	-2	6	95*	nt	1.2*	CCHF vOTU inh-2=83*
CCCCCC(=O)N1C[C@H](O)[C@@H](n2cc(-c3ccc(F)cc3)nn2)C[C@@H]1c1ccc(Cl)cc1	5	nt	nt	nt	nt	nt
N#C/C(=C\c1ccc(O)c([N+](=O)[O-])c1)c1nc2ccccc2s1	24	0	2	51*	29	23*
O=[N+]([O-])c1c(Nc2ccccn2)cc(Cl)c2nonc12	113*	3	4	87*	-5	2.1*	CCHF vOTU inh-2=94*
Cc1cc(=O)n(C2CCS(=O)(=O)C2)[nH]1 (stereo not drawn)	57*	-2	11	93*	-1	3.8*	CCHF vOTU inh-2=-18
CCCC(=O)OCCNc1cc(Sc2nc3ccccc3[nH]2)c2nonc2c1[N+](=O)[O-]	15	3	-1	96*	-2	0.96*
O=C1C(Cl)=C(Nc2ccc3cn[nH]c3c2)C(=O)c2ccccc21	87*	6	15	90*	10	1.5*	CCHF vOTU inh-2=80*
Cc1cccc(NC2=C(NC(=O)c3ccccc3)C(=O)c3ccccc3C2=O)c1	68*	5	26	72*	38	6.5*	CCHF vOTU inh-2=37*
c1coc(-c2cc(C3CCNCC3)[nH]n2)c1	-1	-1	23	1	-14	nt
Cc1ccc2nc3c(cc(C(=O)NC4CCCCC4)c(=N)n3C3CCCCC3)c(=O)n2c1	-67	-3	12	i	-3	nt
CCCCCCCCCCOC(=O)Cn1c(COc2ccccc2)[n+](C)c2ccccc21	30*	-1	2	47*	-13	12*	CCHF vOTU inh-2=23
CSc1nc(NC(C)C)nc(NC(C)C)n1	2	nt	nt	nt	-7	nt
CCOc1cc(/C=C2\C(=O)N(CCC#N)N=C2C)ccc1OCC(N)=O	44*	1	-3	88*	10	9.3*	CCHF vOTU inh-2=-24
CCOC(=O)c1cc(OC)c2cc(Cl)ccc2n1	nt	nt	nt	nt	-7	nt
Cc1ccc(-c2nnc(NC(=O)c3ccc([N+](=O)[O-])cc3)o2)c(C)c1	nt	nt	nt	nt	-7	nt
CCc1ccc(S(=O)(=O)Nc2cc(SCC(=O)O)c(O)c3ccccc23)cc1	114*	5	33	94*	14	0.7*	CCHF vOTU inh-2=101*
SMILES	CCHF vOTU inh-1	3CLpro inhibitor	DUSP3 inh	RecA splice inh	PriA SSB inh	GFP chromo cs	others
CN(C)/C=C/C(=O)c1ccc2noc(-c3ccc(F)cc3)c2c1	-3	-7	-2	31*	6	>38
Cc1ccc(NCc2ccccc2O)cc1	-5	-1	0	-2	9	nt
CCOc1ccc(S(=O)(=O)Nc2cc(SCC(=O)O)c(O)c3ccccc23)cc1	101*	7	4	96*	27	8.9*	CCHF vOTU inh-2=77*
CC(=O)OCCN(C)c1cc(SC(C)C)c2nonc2c1[N+](=O)[O-]	4	3	8	34*	1	>38
CN(C)CCNC(=O)c1sc2nc(-c3ccccc3)cc(C(F)(F)F)c2c1N	10	-2	16	-4	-6	nt
O=C(c1ccc(-c2cccc(Cl)c2)cc1)N1CCC(N2CCC(O)C2)CC1 (stereo not drawn)	nt	nt	nt	nt	-12	nt
CCOC(Cn1c(COc2cccc3ccccc23)nc2ccccc21)OCC	nt	nt	nt	nt	-1	nt
COc1ccc2ccc3c(c2c1)N=C[C@]1(O3)N(C)c2ccccc2C1(C)C	46*	0	0	89*	-14	12*	CCHF vOTU inh-2=-3
O=C(NCc1ccc2c(c1)OCO2)c1nc(S(=O)(=O)Cc2ccccc2F)ncc1Cl	8	1	-3	37*	-7	8.9*
CCC(C)[C@@H](NC(=O)OC(C)(C)C)c1nnc(S(=O)(=O)Cc2cccc(C)c2)o1 (stereo partly drawn)	9	4	22	37*	-11	31*
O=C(NC1=C(NC2CCS(=O)(=O)C2)C(=O)c2ccccc2C1=O)c1ccccc1 (stereo not drawn)	71*	3	8	84*	0	1*	CCHF vOTU inh-2=69*
COCCNc1nc2ccccc2n2cnnc12	-2	1	10	-1	-6	nt
O=C(CSc1oc(-c2ccccc2)nc1S(=O)(=O)c1ccccc1)c1ccc(Cl)cc1	nt	nt	nt	nt	-7	nt
Cc1cccc(-c2sc(Nc3ccccc3)n[n+]2-c2ccc(F)cc2)c1	3	0	17	0	2	nt
CCOc1ccc(OCCNS(=O)(=O)c2cc(C)c(C)cc2C)cc1	nt	nt	nt	nt	-1	nt
COc1nccnc1NS(=O)(=O)c1ccc(NC(=S)NC(=O)/C=C/c2ccccc2)cc1	9	-2	-5	1	-3	nt
O=C(NC1=C(Nc2ccc(Cl)cc2)C(=O)c2ccccc2C1=O)c1ccccc1	18	1	11	49*	11	25*
Nc1ccc2nc(CCCCCCc3nc4ccc(N)cc4[nH]3)[nH]c2c1	12	4	38	7	33	nt
CCn1c(COc2ccccc2C)nnc1SCC(=O)NCc1ccccc1	-5	4	34	-1	-10	nt
Cc1[nH]n(-c2ncc(-c3ccc(Cl)cc3)s2)c(=O)c1C(c1ccc(Cl)cc1)C(C#N)C#N (stereo not drawn)	nt	-2	12	7	13	nt
CCS(=O)(=O)c1ccc(-c2cccc(NC(=O)CCc3ccc(OC)cc3)c2)nn1	nt	nt	nt	nt	-15	nt
O=c1ccc(-n2ccc3ccccc32)nn1CCNS(=O)(=O)c1ccc2c(c1)CCO2	nt	nt	nt	nt	4	nt
O=C(Nc1ccccc1N(C(=O)c1ccco1)S(=O)(=O)c1cccs1)c1ccco1	7	-2	16	10	-11	5.8*
O=C(NCc1ccc(F)cc1)N1CCS[C@H](c2ccccc2)CC1	nt	nt	nt	nt	2	nt
Cc1noc(C)c1COC(=O)Cc1ccc(Br)cc1	1	-3	0	1	-7	>38
